Results on 17 compounds are retold here after PubChem BioAssay (NCATS).

Each structure is given as a SMILES string. Values without a mark were called inactive. Results filed as inconclusive are left out. The source made the active and inactive calls. Unless noted, the call rests on the fitted dose curve; in most records, active means well fitted curve in the direction sought with a large enough effect; inconclusive means small, poorly fitted or top-dose-only effect, or another doubt; inactive means no such curve, though single readings can be large; an effect the other way counts as inactive or inconclusive.

In test [1] the target is Nuclear receptor subfamily 1 group I member 2 (Rattus norvegicus) (UniProt Q9R1A7). As to the kind of experiment: qHTS assay for small molecule activators of the rat pregnane X receptor (rPXR) signaling pathway (AID 651751; call rule not given here; further: 0% is about no effect). The conditions noted are these: rPXR reporter cells, luciferase (One-Glo), 24 h.
A short description of test [2]: qHTS assay for small molecule activators of the human pregnane X receptor (PXR) signaling pathway (AID 720659; call rule not given here; further: 0% is about no effect). The conditions noted are these: DPX-2 HepG2 CYP3A4-luciferase, 24 h; series mostly up to 92.3 µM. For orientation: In qHTS, concentration-response curves come from the screen itself.
Test [3] relates to TAB109. The experiment in a line: qHTS profiling for inhibitors of Plasmodium falciparum proliferation (AID 504749). Further: nearly all actives have a fitted effect of over 60% in size. Further: potency means the concentration at half of the fitted maximal effect. The conditions noted are these: P. falciparum in erythrocytes, SYBR Green DNA, 72 h; series mostly up to 28.7 µM. In short, it runs like this: (§1)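 In a 72 h erythrocytic culture (37 C, humidified, 5% CO2) at 2.5% hematocrit and 0.3% starting parasitemia, compounds were tested; SYBR Green I in detergent lysis buffer stained parasite DNA overnight.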

Test [4] has as its system TAB113. The description is as above. The conditions noted are these: P. falciparum in erythrocytes, SYBR Green DNA, 72 h; series mostly up to 28.7 µM. In short, it runs like this: as §1
The test system of test [5] is TAB165. The description is as above. The conditions noted are these: P. falciparum in erythrocytes, SYBR Green DNA, 72 h; series mostly up to 28.7 µM. In short, it runs like this: as §1
Test [6] concerns W2. The description is as above. The conditions noted are these: P. falciparum in erythrocytes, SYBR Green DNA, 72 h; series mostly up to 28.7 µM. The gist of the method:
as §1

Test [7] in a line: qHTS assay to identify inhibitors of the type 1 interferon - major histocompatibility complex class I in skeletal muscle: Counter screen cell viability and HiBit confirmation (AID 1347412). Further: potency means the concentration at half of the fitted maximal effect. On activity change, negative = inhibition: on the % scale 0 is the no-effect control and ±100 the full control effect. On all read-outs here: nearly all actives have a fitted effect of over 60% in size. To be noted: iHSKM muscle cells + IFN-b, HiBiT or CellTiter-Glo, 24 h; for activity change, negative = inhibition: at 45.9 µM (top of the series). The gist of the method: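 HLA-B*08:01–HiBiT knock-in immortalized human myoblasts (C25cl48) stimulated with 4.0 ng/ml human IFN-beta and dosed with compound in a 12-point 1:3 titration (top final 46 uM). After 24 hrs at 37 C, HiBiT lytic luminescence or CellTiter Glo ATP read out.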

Nuclear receptor subfamily 1 group I member 2 (Rattus norvegicus), sequence (Q9R1A7 whole entry, looked up): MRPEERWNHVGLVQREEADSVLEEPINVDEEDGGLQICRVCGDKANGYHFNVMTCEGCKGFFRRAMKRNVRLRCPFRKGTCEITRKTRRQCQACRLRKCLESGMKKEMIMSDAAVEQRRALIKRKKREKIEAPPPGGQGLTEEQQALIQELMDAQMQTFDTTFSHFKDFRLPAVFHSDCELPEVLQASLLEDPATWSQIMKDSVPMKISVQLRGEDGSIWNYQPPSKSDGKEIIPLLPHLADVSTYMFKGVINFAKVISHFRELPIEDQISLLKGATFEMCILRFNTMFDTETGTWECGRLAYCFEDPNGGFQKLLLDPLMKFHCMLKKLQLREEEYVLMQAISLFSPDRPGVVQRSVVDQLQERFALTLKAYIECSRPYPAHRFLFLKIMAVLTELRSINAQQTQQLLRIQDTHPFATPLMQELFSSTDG

As to `C/C(=C\c1ccc(C(=O)O)cc1)c1ccc2c(c1)C(C)(C)CCC2(C)C`, the max response in test [1] is 1.8%.
As for `CCCc1c(-c2ccc(O)cc2)nn(-c2ccc(O)cc2)c1-c1ccc(O)cc1`, the max response in test [1] is -3.52%. In addition, the compound was classed as inactive in test [2].
Taken in the same sequence, the figures for `CCCCCCCCCCCCCCSCC(=O)O` were 5.54% and “inactive”.
For the compound `CC(O)C(O)[C@H]1CNc2nc(N)[nH]c(=O)c2N1` (some centres not stated), the Potency result in test [3], in test [4], in test [5] and in test [6] was “inactive” throughout.
As for `CC(=O)C(C)=O`, in test [1], the max response is -4.56%. Further, the outcome in test [2] was inactive.
Turning to `CCCCCCCCCCCCCCC[C@H](O)[C@H](N)CO`, the Potency entry in test [3], in test [4], in test [5] and in test [6] was “inactive” each time.
As for `O=c1[nH]c2cc(Cl)ccc2c(O)c1-c1ccc(Oc2ccccc2)cc1`, the Potency in test [7] (HiBiT) is 5.57 µM (active). Besides, the activity change, negative = inhibition in test [7] (Viability) was -0.671%.
As for `CCCCCCCCCCCCCCCCCCOC[C@H](COP(=O)([O-])OCC[N+](C)(C)C)OC`, the Potency entry in test [3], in test [4], in test [5] and in test [6] was “inactive” throughout.
Consider `C=C1C(=O)O[C@@H]2[C@H]3O[C@]3(C)CCC=C(C)CC[C@@H]12`, for which the Potency in test [7] (HiBiT) is 8.83 µM (active). Further, in test [7] (Viability), the activity change, negative = inhibition was 52.5%.
Regarding `CC(C)NC[C@H](O)COc1ccc(CC(N)=O)cc1`, the Potency result in test [3], in test [4], in test [5] and in test [6] was “inactive” throughout.
Turning to `O=C1Cc2c([nH]c3ccc(Br)cc23)-c2ccccc2N1`, in test [7] (HiBiT), the Potency was 15.7 µM (active). Moreover, the activity change, negative = inhibition in test [7] (Viability) is -21.6%.
Consider `CC[n+]1c(/C=C/C=C2/N(C)c3ccccc3C2(C)C)sc2ccccc21`, for which the Potency in test [7] (HiBiT) was 7.01 µM (active); in test [7] (Viability), 9.91 µM (active).
Take `CCCc1c(OCCCOc2ccc(OCC(=O)O)cc2)ccc(C(C)=O)c1O`: the max response in test [1] was -1.22%.
For `NC(=O)c1ccccc1`, the max response in test [1] is -1.26%. Moreover, the outcome in test [2] was inactive.
With `c1ccc(C2CN3CCSC3=N2)cc1` (configuration not stated), the Potency in test [3] was 4.47 µM (active); in test [4] it was 11.2 µM (active); in test [5], 5.01 µM (active); in test [6], 1.51 µM (active).
`Brc1c(Br)c(Br)c2[nH]cnc2c1Br`: in test [7] (HiBiT), the Potency was 14 µM (active). Moreover, the activity change, negative = inhibition in test [7] (Viability) was 3.14%.
In the case of `CN1C2CCC1CC(OC(c1ccccc1)c1ccccc1)C2` (configuration not stated), the Potency entry in test [4] is “inactive”. The Potency in test [6] was 1.51 µM (active).
